From PubChem
CF NFkB block – inhibitors of PAF-induced NF-kB signaling, primary screen, cell-based, GFP fluorescence, uHTS | KKLEB NF-kB-GFP reporter, GFP fluorescence overnight | inhibition, % at 5 µM | 360,000 tested, 0.86% active | AID 588850, 2011;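 active = at least 50% inhibition at 5 µM, scaled per plate between neutral and stimulator controls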;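 note: PAF is a Pseudomonas aeruginosa culture filtrate used as stimulus; plate controls were PAF-stimulated DMSO wells for no effect and unstimulated DMSO wells for full effect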
Shn3 inh set2 – reduction of Shn3 3'UTR firefly luciferase signal, primary screen, Schnurri-3 inhibitor project, cell-based, Clone20 osteoblasts, set 2; 360,000 tested, 0.52% active; Clone20 osteoblast Shn3 3'UTR firefly luciferase, 24 h; inhibition, % at 12.5 µM; AID 588674, 2011;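 active = mean inhibition of at least 75% with every replicate also reaching 75%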;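 note: 0% = median of neutral control wells and 100% = pilot-screen positive control compound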
TRPM1 prom inh – inhibitors of MITF-dependent TRPM1 promoter reporter, primary screen, cell-based, SK-MEL-5, single point, luciferase; inhibition, % at 12.5 µM; 330,000 tested, 0.83% active; SK-MEL-5 TRPM1 promoter luciferase, 24 h;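 active = mean inhibition across replicates of 60% or more, whatever share of single replicates reaches that level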
KKLEB tox – cytotoxicity in KKLEB CF airway cells, primary screen, cytotoxicity control for CF NF-kB inhibitor project, cell-based, uHTS, fluorescence assay plates | 360,000 tested, 0.36% active | KKLEB CF airway cells viability, ATPlite luminescence, overnight; hits give low values; cells stimulated with P. aeruginosa culture filtrate | AID 602141, 2011 | activity change (cytotoxicity), % at 5 µM;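 active = corrected activity change at or below -50% at 5 µM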
Peg3 promoter – Peg3 promoter-driven luciferase inhibitors, primary screen, cell-based, HeLa, luciferase luminescence. HeLa PEG-Prom luciferase reporter, overnight. inhibition, % at 20 µM. 360,000 tested, 1.7% active;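 active = inhibition of at least 50% at 20 µM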
HIF-2a block – HIF-2a reporter inhibitors, primary screen, luminescence, 786-0 RCC cells; 786-0 RCC cells HIF-2a reporter, luciferase luminescence, overnight; inhibition, % at 18.8 µM; 360,000 tested, 0.72% active; AID 624352, 2012;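 active = inhibition of the luminescence signal of 40% or more relative to plate controls, in a single-dose primary screen at 18.75 µM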
Mdm2 MdmX conf – retested Mdm2-MdmX interaction blockers, confirmation, cell-based, luminescence, single concentration, set 2; inhibition, % at 8 µM; AID 504601, 2011; SaOS-2 split-luciferase Mdm2/MdmX complementation; shares compounds with HIF-2a block; 740 tested, 99% active;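 active = mean inhibition of the luminescence signal across two replicates at or above 26 percent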
Target sequence (O15151 whole entry, looked up): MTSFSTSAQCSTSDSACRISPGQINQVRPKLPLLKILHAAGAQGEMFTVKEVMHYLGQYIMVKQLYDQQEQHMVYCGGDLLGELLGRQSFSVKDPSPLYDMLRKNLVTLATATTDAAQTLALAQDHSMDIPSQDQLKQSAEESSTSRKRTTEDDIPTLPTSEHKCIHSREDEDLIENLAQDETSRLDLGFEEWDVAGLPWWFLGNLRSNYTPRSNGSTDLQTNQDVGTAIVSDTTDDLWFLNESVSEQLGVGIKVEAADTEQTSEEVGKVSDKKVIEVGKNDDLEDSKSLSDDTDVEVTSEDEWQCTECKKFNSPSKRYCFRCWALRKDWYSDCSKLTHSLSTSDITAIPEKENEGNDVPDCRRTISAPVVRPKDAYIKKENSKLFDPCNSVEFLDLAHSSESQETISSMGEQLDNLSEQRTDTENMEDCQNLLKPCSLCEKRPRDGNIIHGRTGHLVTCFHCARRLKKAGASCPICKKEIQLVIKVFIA
Target sequence (Q00987 whole entry, looked up): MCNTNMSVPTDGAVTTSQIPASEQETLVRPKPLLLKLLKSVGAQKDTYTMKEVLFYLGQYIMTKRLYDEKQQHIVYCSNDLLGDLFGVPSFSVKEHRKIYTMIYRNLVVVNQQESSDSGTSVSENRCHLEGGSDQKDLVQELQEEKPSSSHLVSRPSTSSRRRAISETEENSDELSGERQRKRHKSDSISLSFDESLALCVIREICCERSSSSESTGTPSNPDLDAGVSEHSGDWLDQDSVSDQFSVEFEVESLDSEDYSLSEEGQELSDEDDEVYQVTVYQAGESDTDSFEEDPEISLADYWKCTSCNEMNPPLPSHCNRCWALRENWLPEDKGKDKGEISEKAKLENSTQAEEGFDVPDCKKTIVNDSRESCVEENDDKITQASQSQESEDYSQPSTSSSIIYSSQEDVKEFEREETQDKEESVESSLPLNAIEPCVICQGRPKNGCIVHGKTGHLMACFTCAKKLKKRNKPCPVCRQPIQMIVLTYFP
HIF-2a inh conf – HIF-2a reporter inhibitor retest, confirmation, luminescence, 786-0 RCC cells; inhibition, % at 18.8 µM; HIF-2a luciferase reporter luminescence, overnight; shares compounds with HIF-2a block; 1,800 tested, 56% active; AID 651580, 2012;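 active = mean inhibition across four replicates of at least 40 percent at the single tested concentration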
HIF-1a cs – HIF-1a luciferase reporter signal reduction – MiaPaCa-2 cells, single concentration, counter-screen for HIF-2a inhibitor project, confirmation; shares compounds with HIF-2a block; MiaPaCa-2 HIF-1a luciferase reporter, desferoxamine, overnight; inhibition, % at 18.8 µM; 1,800 tested, 72% active;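 active = mean inhibition of the reporter signal across four replicates at the single tested dose of 50% or more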
* marks the source's active call; other numbers are inactive results; nt = no result given. Hits are enriched below; roughly 2.8% of the tested compounds scored in any of these assays.

SMILES	CF NFkB block	Shn3 inh set2	TRPM1 prom inh	KKLEB tox	Peg3 promoter	HIF-2a block	HIF-2a inh conf	HIF-1a cs	others
CCSc1nc(-c2ccccc2)nc(C(Cl)Cl)n1	14.0	23.3	96.1*	-14.9	102.1*	70.9*	61.2*	105.0*
CCC(C)(C)c1ccc(Oc2cccc(C(=O)O)c2)cc1	-12.2	-47.3	-35.5	-5.3	-208.6	24.7	nt	nt
O=C(CN1CCN(S(=O)(=O)c2ccc(Br)cc2)CC1)N/N=C/c1ccccc1C(=O)O	18.6	-15.8	-1.4	-16.3	4.2	1.2	nt	nt
O=C(COc1ccccc1)Nc1cccc(-c2nc3cc4ccccc4cc3[nH]2)c1	9.3	-73.9	-104.7	-36.1	-17.9	-300.2	nt	nt
O=[N+]([O-])c1ccc(Oc2cccc(F)c2)c2ccncc12	41.1	0.5	16.7	-16.7	18.4	46.6*	30.2	78.7*
Nc1ccc(-c2cc3ccccc3c(=O)o2)cc1	-46.9	38.0	73.6*	12.2	-44.6	82.0*	90.6*	54.4*
O=C(C=C=Nc1ccccc1)C(=O)N=C=Cc1ccccc1	92.4*	-3.2	81.9*	-20.3	101.8*	75.3*	53.0*	101.0*
Cc1ccccc1NC(=O)/C=C/c1ccc([N+](=O)[O-])s1	66.4*	93.2*	92.5*	-59.4*	107.2*	85.9*	68.2*	104.3*
CCCCCc1ccc(OCCCC[n+]2ccc(C)cc2)c(CCCCC)c1	74.9*	84.4	100.6*	-66.8*	99.7*	10.6	nt	nt	Mdm2 MdmX conf=103.2*
Cc1cc(N)ncc1[N+](=O)[O-]	-5.7	-8.3	8.7	8.4	-0.1	20.6	nt	nt
NS(=O)(=O)c1ccc(NC(=S)NNC(=O)c2ccc(Br)o2)cc1	-16.1	3.6	-9.4	1.0	5.2	5.3	nt	nt
CCOC(=O)C1CCCN(C(=O)c2ccc(-c3ccccc3)cc2)CC1 (stereo not drawn)	2.2	6.9	nt	17.0	17.9	12.0	nt	nt
CCOC(=O)N=S(N)(=O)c1ccccc1 (stereo not drawn)	8.2	-15.1	-0.4	-7.1	6.8	-4.7	nt	nt
NC(=O)COC(=O)CCCSc1nc2ccccc2s1	-12.3	64.8	6.5	10.3	1.3	56.7*	76.1*	39.5
CN(Cc1ccccc1)C(=O)c1nc2ccccn2c1CN1CCC(N2CCOCC2)CC1	-0.7	-13.5	-10.6	-8.9	-3.0	10.6	nt	nt
COc1ccc(C(C(=O)NCc2ccccc2)n2c(=O)c(-c3ccco3)nc3ccccc32)cc1 (stereo not drawn)	nt	nt	nt	nt	nt	0.8	nt	nt
Clc1ccc2c(c1)-c1ccccc1C1=NCCN12	-212.7	2.7	nt	-2.0	109.7*	45.0*	-59.0	103.9*
CC(=O)Nc1ccc(NC(=O)COc2ccc(-c3ccc(C#N)cc3)cc2)cc1	-34.9	2.5	-26.8	-9.7	4.7	-0.4	nt	nt
CCCCN(CC)Cc1ccc(CNC(=S)Nc2ccc(C)cc2Cl)o1	2.6	70.2	15.1	-8.3	-10.4	83.5*	60.0*	60.5*
CCN(CC)Cc1c(O)ccc2c([N+](=O)[O-])c(C)n(-c3ccc(OC)cc3)c12	81.8*	6.7	-0.1	-23.0	11.8	25.2	nt	nt	Mdm2 MdmX conf=83.7*
Cn1c(/C=C/c2ccc([N+](=O)[O-])o2)nc2ccccc2c1=O	-10.8	96.5*	84.5*	-6.1	110.5*	75.5*	-6.5	104.7*	Mdm2 MdmX conf=102.5*
Nc1ncnn1Cc1ccccc1	2.5	-24.0	nt	8.5	6.7	7.8	nt	nt
COC(=O)c1c(NC(=O)c2nc3ccccc3s2)sc2c1CC(C)(C)NC2(C)C	33.7	71.7	77.3*	-31.7	104.5*	23.3	nt	nt	Mdm2 MdmX conf=92.7*
COc1ccc(/C=N/NC(=O)c2cc3c(OC)ccc(OC)c3[nH]2)cc1O	12.4	40.1	9.1	-1.6	-2.5	-8.2	nt	nt
Cc1ccc(NC(=O)C2=C(c3ccccc3)S(=O)(=O)CCS2(=O)=O)cc1	95.6*	95.9*	95.2*	-71.6*	108.8*	81.2*	80.8*	102.5*	Mdm2 MdmX conf=103.2*
SMILES	CF NFkB block	Shn3 inh set2	TRPM1 prom inh	KKLEB tox	Peg3 promoter	HIF-2a block	HIF-2a inh conf	HIF-1a cs	others
CCN(CC)Cc1c(O)ccc2occ(C(=O)c3ccc(OC)cc3)c12	-5.3	-0.8	-2.4	3.8	4.0	28.7	nt	nt
CCCCCc1ccc(OCCCC[n+]2ccccc2)c(CCCCC)c1	48.8	90.1*	86.7*	-28.0	94.8*	86.3*	30.0	102.8*
CCc1cccc(NC(=O)CCS(=O)(=O)c2ccc(Br)cc2)c1	12.4	0.9	13.0	-3.2	6.8	8.3	nt	nt
Cc1cc(Cl)c2ccc3ccccc3c2n1	2.2	5.6	-1.8	4.3	-14.8	13.0	nt	nt
CCN1C[C@@H]2[C@@H]3C(=O)N(C)C(=O)[C@@H]3[C@](C)(C1=O)N2C(=O)c1ccc(Cl)c(Cl)c1	7.3	-12.1	-14.8	-6.5	-5.5	8.5	nt	nt
NC(CCc1ccccc1)c1csc(Nc2ccccn2)n1 (stereo not drawn)	-11.2	-16.1	nt	-11.4	25.2	0.6	nt	nt
CCc1nc2ccc(C(=O)NCCc3ccccn3)cn2c1N(C)CCC(C)C	-0.2	-2.3	nt	4.6	10.6	13.7	nt	nt
O=C(Cc1n[nH]c(=O)[nH]c1=O)N/N=C/c1c(O)ccc2ccccc12	-5.2	-23.1	-13.3	2.9	17.6	17.8	nt	nt
CCc1ccc(NC(=O)CSc2nc3nc(C)cc(C)n3n2)cc1	-11.9	53.1	6.9	-0.5	-7.5	-5.6	nt	nt
